# Measured values as given in PubChem BioAssay (NCATS).
# Unmarked numbers belong to inactive results. Records with an inconclusive call do not appear. A call without a number means that no potency is given here. Activity calls are given as the source filed them. Unless noted, the call rests on the fitted dose curve; in most records, active means well fitted curve in the direction sought with a large enough effect; inconclusive means small, poorly fitted or top-dose-only effect, or another doubt; inactive means no such curve, though single readings can be large; an effect the other way counts as inactive or inconclusive.
# Key:
# [1] = target: Cytochrome P450 1A2 (Homo sapiens) (UniProt P05177); test: p450-cyp1a2 (AID 410; calls by dose curve; further: potency means the concentration at half of the fitted maximal effect)
# Chain of Cytochrome P450 1A2 (Homo sapiens) (P05177 whole entry, looked up): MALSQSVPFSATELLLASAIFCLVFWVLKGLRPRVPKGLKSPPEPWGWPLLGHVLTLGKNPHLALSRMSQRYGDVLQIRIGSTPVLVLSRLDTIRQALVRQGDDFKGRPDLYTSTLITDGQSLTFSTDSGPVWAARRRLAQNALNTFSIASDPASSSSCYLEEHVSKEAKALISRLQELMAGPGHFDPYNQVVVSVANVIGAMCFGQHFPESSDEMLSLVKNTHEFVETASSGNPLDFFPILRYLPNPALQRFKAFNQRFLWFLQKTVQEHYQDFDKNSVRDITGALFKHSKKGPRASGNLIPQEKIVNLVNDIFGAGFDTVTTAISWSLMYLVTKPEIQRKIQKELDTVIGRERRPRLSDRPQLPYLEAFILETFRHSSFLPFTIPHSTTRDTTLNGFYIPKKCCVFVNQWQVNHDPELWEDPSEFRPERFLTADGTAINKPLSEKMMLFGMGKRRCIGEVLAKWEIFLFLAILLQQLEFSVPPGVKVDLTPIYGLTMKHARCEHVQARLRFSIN
# Outline: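 Inhibition was calculated relative to 57 uM furafylline (full inhibition). The reaction used human CYP1A2 at 20nM with Luciferin-ME at its Km, 100uM, driven by an NADPH-regenerating system for 60 min at room temperature.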
# [2] = target: Glucocorticoid receptor (Homo sapiens) (UniProt P04150); test: GR-EFC Redistribution (AID 451; calls by dose curve; further: potency means the concentration at half of the fitted maximal effect); details: CHO-K1 GR-EFC translocation, beta-gal luminescence, 2 h
# Chain of Glucocorticoid receptor (Homo sapiens) (P04150 whole entry, looked up, the tested form may be a part): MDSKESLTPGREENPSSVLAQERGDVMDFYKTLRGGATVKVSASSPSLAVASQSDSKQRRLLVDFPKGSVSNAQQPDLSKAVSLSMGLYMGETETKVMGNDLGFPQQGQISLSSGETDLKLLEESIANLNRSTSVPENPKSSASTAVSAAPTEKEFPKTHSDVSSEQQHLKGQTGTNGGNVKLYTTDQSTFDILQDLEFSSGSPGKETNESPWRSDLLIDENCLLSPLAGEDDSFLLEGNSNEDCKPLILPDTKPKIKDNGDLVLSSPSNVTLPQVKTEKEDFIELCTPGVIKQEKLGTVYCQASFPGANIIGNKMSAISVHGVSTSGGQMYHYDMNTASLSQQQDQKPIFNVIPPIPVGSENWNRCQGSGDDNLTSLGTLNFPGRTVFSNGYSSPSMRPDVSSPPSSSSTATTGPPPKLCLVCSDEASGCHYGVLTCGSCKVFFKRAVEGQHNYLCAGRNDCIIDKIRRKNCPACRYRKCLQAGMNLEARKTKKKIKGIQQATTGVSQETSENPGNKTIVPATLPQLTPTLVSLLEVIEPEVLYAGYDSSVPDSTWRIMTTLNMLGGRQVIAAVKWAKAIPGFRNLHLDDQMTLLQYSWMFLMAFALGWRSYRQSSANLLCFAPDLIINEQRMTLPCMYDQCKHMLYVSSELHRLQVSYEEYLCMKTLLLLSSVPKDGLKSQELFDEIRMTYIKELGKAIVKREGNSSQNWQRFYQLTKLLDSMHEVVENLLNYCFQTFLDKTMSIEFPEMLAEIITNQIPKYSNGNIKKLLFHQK
# Outline: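 CHO-K1 cells expressing nuclear EA and GR-ED fragments of b-gal; compounds titrated up to 46 uM final, 2 h at 37 C. GR nuclear translocation read as complemented b-gal luminescence after 1 h RT detection.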
# [3] = target: Cytochrome P450 2C9 (Homo sapiens) (UniProt P11712); test: qHTS Assay for Inhibitors and Substrates of Cytochrome P450 2C9 (AID 883); further: nearly all actives have a fitted effect of over 60% in size; further: potency means the concentration at half of the fitted maximal effect
# Chain of Cytochrome P450 2C9 (Homo sapiens) (P11712 whole entry, looked up): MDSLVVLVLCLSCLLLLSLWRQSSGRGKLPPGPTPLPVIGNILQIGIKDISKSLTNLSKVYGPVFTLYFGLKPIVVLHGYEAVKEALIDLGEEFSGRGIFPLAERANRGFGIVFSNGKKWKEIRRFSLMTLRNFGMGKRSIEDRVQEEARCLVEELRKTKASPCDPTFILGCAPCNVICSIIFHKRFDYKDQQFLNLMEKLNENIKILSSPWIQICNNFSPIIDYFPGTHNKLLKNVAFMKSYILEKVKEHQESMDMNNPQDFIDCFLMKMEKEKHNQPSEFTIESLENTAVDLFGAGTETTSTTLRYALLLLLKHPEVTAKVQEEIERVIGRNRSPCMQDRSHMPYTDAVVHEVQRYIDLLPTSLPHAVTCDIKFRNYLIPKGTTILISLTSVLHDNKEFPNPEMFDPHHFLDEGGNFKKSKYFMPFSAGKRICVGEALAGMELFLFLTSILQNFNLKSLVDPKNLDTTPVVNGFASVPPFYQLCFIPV
# Outline: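 Human CYP2C9 (10nM) with Luciferin-H at 100uM (its KM) in 25mM KPO4; compound preincubated 10 min at 37C, then NADPH regeneration for 60 min at 37C. Luciferin read by luminescence after detection reagent; normalized to 57uM sulphaphenazole as full inhibition.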
# [4] = target: Cytochrome P450 2D6 (Homo sapiens) (UniProt P10635); test: qHTS Assay for Inhibitors and Substrates of Cytochrome P450 2D6 (AID 891); further: nearly all actives have a fitted effect of over 60% in size; further: potency means the concentration at half of the fitted maximal effect
# Chain of Cytochrome P450 2D6 (Homo sapiens) (P10635 whole entry, looked up): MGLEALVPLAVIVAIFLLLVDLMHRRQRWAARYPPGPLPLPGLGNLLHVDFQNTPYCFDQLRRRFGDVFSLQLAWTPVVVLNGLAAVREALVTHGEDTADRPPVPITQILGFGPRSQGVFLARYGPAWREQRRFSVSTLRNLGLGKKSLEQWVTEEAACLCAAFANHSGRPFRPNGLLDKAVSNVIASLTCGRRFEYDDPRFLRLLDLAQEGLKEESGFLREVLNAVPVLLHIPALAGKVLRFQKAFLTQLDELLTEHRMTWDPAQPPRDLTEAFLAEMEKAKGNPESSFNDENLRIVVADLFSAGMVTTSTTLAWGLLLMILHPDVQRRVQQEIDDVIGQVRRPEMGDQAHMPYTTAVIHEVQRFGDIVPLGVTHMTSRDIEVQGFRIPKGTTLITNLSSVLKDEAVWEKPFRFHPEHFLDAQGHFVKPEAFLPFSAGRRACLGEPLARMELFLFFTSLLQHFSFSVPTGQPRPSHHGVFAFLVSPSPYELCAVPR
# Outline: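 Human CYP2D6 (5 nM) with 30 uM Luciferin-ME EGE (at Km) in 100 mM KPO4, compound preincubated 10 min, then NADPH regeneration system for 60 min at room temperature. Luciferin read by luminescence; normalized to 1.43 uM quinidine.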
# [5] = target: Cytochrome P450 2C19 (Homo sapiens) (UniProt P33261); test: qHTS Assay for Inhibitors and Substrates of Cytochrome P450 2C19 (AID 899); further: nearly all actives have a fitted effect of over 60% in size; further: potency means the concentration at half of the fitted maximal effect
# Chain of Cytochrome P450 2C19 (Homo sapiens) (P33261 whole entry, looked up): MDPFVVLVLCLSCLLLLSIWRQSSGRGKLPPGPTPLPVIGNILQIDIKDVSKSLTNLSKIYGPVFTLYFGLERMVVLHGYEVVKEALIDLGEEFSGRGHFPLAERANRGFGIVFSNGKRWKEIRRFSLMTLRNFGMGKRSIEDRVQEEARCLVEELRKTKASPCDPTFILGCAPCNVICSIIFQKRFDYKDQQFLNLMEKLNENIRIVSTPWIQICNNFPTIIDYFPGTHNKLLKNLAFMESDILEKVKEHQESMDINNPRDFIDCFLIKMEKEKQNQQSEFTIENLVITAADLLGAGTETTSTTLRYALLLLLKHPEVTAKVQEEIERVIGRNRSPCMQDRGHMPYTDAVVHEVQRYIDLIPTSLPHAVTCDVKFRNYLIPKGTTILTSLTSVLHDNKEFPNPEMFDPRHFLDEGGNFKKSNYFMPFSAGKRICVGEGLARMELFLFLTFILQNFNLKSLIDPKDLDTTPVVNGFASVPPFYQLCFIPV
# Outline: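 5 nM human CYP2C19 with 10uM Luciferin-H EGE (at KM) in 50mM KPO4, compound preincubated 10 min at 37C, then NADPH regeneration for 60 min at 37C. Luciferin read by luminescence after detection reagent; normalized to 57uM ketoconazole as full inhibition.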
# [6] = target: Mitogen-activated protein kinase 10 (Mus musculus) (UniProt Q61831); test: JNK3 AlphaScreen Assay (AID 530; active means well fitted curve in either direction with a large enough effect, not every such curve was filed as active;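 further: kinase came from lysate of stimulated human HepG2 cells; signal reports phosphorylation of biotinylated GST-cJun 1-79 at Ser73 with 10 µM ATP; series mostly up to about 57 µM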)
# Outline: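 qHTS format: compounds tested as titrations against IL-1beta/TNF-alpha-activated HepG2 lysate JNK3 with biotin-GST-cJun substrate and 10 uM ATP at room temperature. Loss of anti-phospho-cJun AlphaScreen signal indicates inhibition.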
# [7] = target: Cytochrome P450 3A4 (Homo sapiens) (UniProt P08684); test: qHTS Assay for Activators of Cytochrome P450 3A4 (AID 885); further: nearly all actives have a fitted effect of over 65% in size
# Chain of Cytochrome P450 3A4 (Homo sapiens) (P08684 whole entry, looked up): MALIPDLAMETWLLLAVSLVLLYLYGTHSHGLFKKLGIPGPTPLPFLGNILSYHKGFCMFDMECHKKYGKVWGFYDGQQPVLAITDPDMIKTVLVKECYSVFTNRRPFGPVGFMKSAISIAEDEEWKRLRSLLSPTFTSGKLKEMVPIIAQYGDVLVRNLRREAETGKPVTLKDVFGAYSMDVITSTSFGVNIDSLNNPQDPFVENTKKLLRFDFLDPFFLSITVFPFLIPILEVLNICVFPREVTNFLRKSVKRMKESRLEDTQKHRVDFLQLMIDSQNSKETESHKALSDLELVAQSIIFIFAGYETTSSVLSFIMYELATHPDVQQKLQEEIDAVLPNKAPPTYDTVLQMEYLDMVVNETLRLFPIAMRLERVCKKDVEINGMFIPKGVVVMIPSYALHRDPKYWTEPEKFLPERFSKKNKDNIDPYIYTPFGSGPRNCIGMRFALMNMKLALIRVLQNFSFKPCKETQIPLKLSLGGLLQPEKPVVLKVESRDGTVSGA
# Outline: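 Human CYP3A4 (20 nM) with Luciferin-PPXE at 25 uM (its KM) in 200 mM KPO4; 10 min compound preincubation, then NADPH regeneration and 60 min reaction at RT. Luciferin read by luminescence; normalized to 57 uM ketoconazole full inhibition.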
# [8] = target: Tyrosyl-DNA phosphodiesterase 1 (Homo sapiens) (UniProt Q9NUW8); test: Confirmation Assay for Inhibitors of Tyrosyl-DNA Phosphodiesterase (TDP1) (AID 489007); details: recombinant human TDP1 enzymatic activity, dose-response; further: potency means the concentration at half of the fitted maximal effect; nearly all actives have a fitted effect of over 40% in size
# Chain of Tyrosyl-DNA phosphodiesterase 1 (Homo sapiens) (Q9NUW8 whole entry, looked up): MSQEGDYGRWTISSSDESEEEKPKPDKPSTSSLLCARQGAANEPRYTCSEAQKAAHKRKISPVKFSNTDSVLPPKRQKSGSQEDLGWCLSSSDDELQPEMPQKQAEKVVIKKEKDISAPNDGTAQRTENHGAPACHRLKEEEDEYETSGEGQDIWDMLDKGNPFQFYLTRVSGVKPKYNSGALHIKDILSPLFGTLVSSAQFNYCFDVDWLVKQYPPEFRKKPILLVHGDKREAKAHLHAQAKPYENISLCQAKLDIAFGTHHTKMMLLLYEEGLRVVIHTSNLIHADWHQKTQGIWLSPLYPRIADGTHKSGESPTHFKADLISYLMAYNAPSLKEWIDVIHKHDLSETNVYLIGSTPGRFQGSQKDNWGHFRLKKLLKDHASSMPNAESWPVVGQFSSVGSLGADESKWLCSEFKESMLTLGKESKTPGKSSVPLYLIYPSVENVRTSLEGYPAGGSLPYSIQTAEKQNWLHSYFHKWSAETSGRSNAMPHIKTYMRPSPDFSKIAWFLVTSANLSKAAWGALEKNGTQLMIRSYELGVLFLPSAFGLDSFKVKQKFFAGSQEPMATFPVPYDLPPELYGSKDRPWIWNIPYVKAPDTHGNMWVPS
# Outline: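 Confirmation of primary-screen follow-ups in a qHTS format. Substrate cleavage by Tdp1 (1 nM) of a 3'-phosphotyrosine-FITC, 5'-biotin oligo (15 nM) was monitored as decreased AlphaScreen signal after a 5 min room-temperature reaction.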
# [9] = target: 3',5'-cyclic-AMP phosphodiesterase 4B (Homo sapiens) (UniProt Q07343); test: qHTS Assay for Inhibitors of PDE-IV (AID 607; active means well fitted activation curve with a large enough effect in the main read-out, with a control signal flat, not every such curve was filed as active)
# Chain of 3',5'-cyclic-AMP phosphodiesterase 4B (Homo sapiens) (Q07343 whole entry, looked up): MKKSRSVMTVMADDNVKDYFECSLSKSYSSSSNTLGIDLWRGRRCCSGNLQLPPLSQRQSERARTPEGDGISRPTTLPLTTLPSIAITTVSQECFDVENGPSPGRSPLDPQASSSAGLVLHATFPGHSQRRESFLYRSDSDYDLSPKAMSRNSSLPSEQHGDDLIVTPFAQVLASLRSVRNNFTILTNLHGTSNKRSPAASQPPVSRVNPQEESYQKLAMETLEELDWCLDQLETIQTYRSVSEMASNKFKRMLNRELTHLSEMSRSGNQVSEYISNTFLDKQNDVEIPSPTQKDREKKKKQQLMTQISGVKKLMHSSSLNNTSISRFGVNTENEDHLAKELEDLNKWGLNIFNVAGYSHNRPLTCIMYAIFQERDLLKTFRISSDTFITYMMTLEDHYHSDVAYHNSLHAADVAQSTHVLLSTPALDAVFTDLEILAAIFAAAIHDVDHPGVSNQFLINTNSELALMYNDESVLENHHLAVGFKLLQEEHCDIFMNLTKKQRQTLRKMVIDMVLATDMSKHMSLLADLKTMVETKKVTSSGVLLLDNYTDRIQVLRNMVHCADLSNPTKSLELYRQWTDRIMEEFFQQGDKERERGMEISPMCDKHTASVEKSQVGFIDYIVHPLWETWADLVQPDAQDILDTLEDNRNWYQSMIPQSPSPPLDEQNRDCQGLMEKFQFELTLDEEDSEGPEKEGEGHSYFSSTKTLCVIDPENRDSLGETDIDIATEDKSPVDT
# Outline: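 HEK293 ACTOne cells with CNG channel (1000/well), endogenous PDE4; membrane potential dye, compounds up to 22.9 uM final. Fluorescence Ex 535/Em 590; RO 20-1724 (100 uM final) as reference.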
SMILES,Potency [1],Potency [2] [µM],Potency [3],Potency [4],Potency [5],Potency [6],Potency [7],Potency [8],Potency [9]
CC(C)C[C@@H](CC(=O)N[C@@H](CCC(=O)O)CC(=O)O)NC(=O)[C@@H]1CCCC[C@H]1NC(=O)C[C@H](CCCN)NC(=O)C[C@H](CO)NC(=O)[C@@H]1CCCC[C@H]1N,inactive,> 46,inactive,inactive,inactive,–,–,–,–
CCCCC#Cc1ccccc1CC(=O)Nc1ccccc1,2.51 µM (active),–,2.51 µM (active),–,0.794 µM (active),inactive,inactive,31.6 µM (active),–
CC(C)C[C@@H](CC(=O)N[C@@H](CCC(=O)O)CC(=O)O)NC(=O)[C@@H]1CNCC[C@H]1NC(=O)C[C@@H](NC(=O)C[C@H](Cc1c[nH]c2ccccc12)NC(=O)[C@@H]1CCCC[C@H]1N)C(C)C,inactive,> 46,inactive,inactive,inactive,–,–,–,inactive
CC(C)[C@@H](CC(=O)N[C@@H]1CCCC[C@H]1C(=O)N[C@H](CC(=O)N[C@@H](CCC(=O)O)CC(=O)O)Cc1c[nH]c2ccccc12)NC(=O)C[C@H](Cc1c[nH]c2ccccc12)NC(=O)[C@@H]1CNCC[C@H]1N,inactive,> 46,inactive,inactive,inactive,–,–,–,inactive
CC(C)C[C@@H](CC(=O)N[C@@H](CCC(=O)O)CC(=O)O)NC(=O)[C@@H]1CCCC[C@H]1NC(=O)C[C@@H](NC(=O)C[C@H](CO)NC(=O)[C@@H]1CCCC[C@H]1N)C(C)C,inactive,> 46,–,inactive,inactive,inactive,–,–,–
COc1cc(/C=C\C(=O)N2CCCCC2=O)cc(OC)c1OC,0.1 µM (active),> 46,inactive,inactive,inactive,–,–,–,–
Clc1ccc(CO[C@@H](Cn2ccnc2)c2ccc(Cl)cc2Cl)cc1,0.1 µM (active),> 20.6,–,0.199 µM (active),0.0631 µM (active),–,–,–,–
NCCC[C@@H](CC(=O)N[C@@H]1CCNC[C@H]1C(=O)N[C@H](CC(=O)N[C@@H](CCC(=O)O)CC(=O)O)Cc1c[nH]c2ccccc12)NC(=O)C[C@H](CO)NC(=O)[C@@H]1CNCC[C@H]1N,inactive,> 46,–,–,inactive,inactive,–,–,–
CC(C)[C@@H](CC(=O)N[C@@H]1CCNC[C@H]1C(=O)N[C@H](CC(=O)N[C@@H](CCC(=O)O)CC(=O)O)Cc1c[nH]c2ccccc12)NC(=O)C[C@H](CO)NC(=O)[C@@H]1CNCC[C@H]1N,inactive,> 46,–,inactive,inactive,–,–,–,inactive
CC(C)C[C@@H](CC(=O)N[C@@H](CCCN)CC(=O)N[C@@H]1CCNC[C@H]1C(=O)N[C@H](CC(=O)N[C@@H](CCC(=O)O)CC(=O)O)Cc1c[nH]c2ccccc12)NC(=O)[C@@H]1CNCC[C@H]1N,inactive,> 46,inactive,inactive,inactive,–,–,–,inactive
CC(C)[C@@H](CC(=O)N[C@@H]1CCCC[C@H]1C(=O)N[C@H](CC(=O)N[C@@H](CCC(=O)O)CC(=O)O)Cc1c[nH]c2ccccc12)NC(=O)C[C@H](Cc1ccccc1)NC(=O)[C@@H]1CCCC[C@H]1N,inactive,> 46,inactive,inactive,inactive,–,–,–,inactive
CC(C)C[C@@H](CC(=O)N[C@@H](CCC(=O)O)CC(=O)O)NC(=O)[C@@H]1CNCC[C@H]1NC(=O)C[C@@H](NC(=O)C[C@H](Cc1ccccc1)NC(=O)[C@@H]1CNCC[C@H]1N)C(C)C,31.6 µM (active),> 46,inactive,–,inactive,inactive,–,–,–
CC(C)C[C@@H](CC(=O)N[C@@H](CCC(=O)O)CC(=O)O)NC(=O)[C@@H]1CNCC[C@H]1NC(=O)C[C@@H](NC(=O)C[C@H](Cc1ccccc1)NC(=O)[C@@H]1CCCC[C@H]1N)C(C)C,31.6 µM (active),> 46,inactive,inactive,inactive,–,–,–,inactive
CC(C)C[C@@H](CC(=O)N[C@@H](CCC(=O)O)CC(=O)O)NC(=O)[C@@H]1CCCC[C@H]1NC(=O)C[C@H](CCCN)NC(=O)C[C@H](CO)NC(=O)[C@@H]1CNCC[C@H]1N,inactive,> 46,–,inactive,inactive,inactive,–,–,inactive
NCCC[C@@H](CC(=O)N[C@@H]1CCCC[C@H]1C(=O)N[C@H](CC(=O)N[C@@H](CCC(=O)O)CC(=O)O)Cc1c[nH]c2ccccc12)NC(=O)C[C@H](CO)NC(=O)[C@@H]1CNCC[C@H]1N,inactive,> 46,–,–,inactive,–,–,–,inactive
NCCC[C@@H](CC(=O)N[C@@H]1CCCC[C@H]1C(=O)N[C@H](CC(=O)N[C@@H](CCC(=O)O)CC(=O)O)Cc1ccccc1)NC(=O)C[C@H](CO)NC(=O)[C@@H]1CNCC[C@H]1N,inactive,> 46,–,–,inactive,inactive,–,–,–
CCc1c2c(nc3cccc(SC)c13)COC2,2.51 µM (active),–,–,–,–,inactive,–,–,–
CC(C)[C@@H](CC(=O)N[C@@H]1CCCC[C@H]1C(=O)N[C@H](CC(=O)N[C@@H](CCC(=O)O)CC(=O)O)Cc1ccccc1)NC(=O)C[C@H](CO)NC(=O)[C@@H]1CNCC[C@H]1N,inactive,> 46,–,inactive,inactive,–,–,–,inactive
CC(C)[C@@H](CC(=O)N[C@@H]1CCNC[C@H]1C(=O)N[C@H](CC(=O)N[C@@H](CCC(=O)O)CC(=O)O)Cc1ccccc1)NC(=O)C[C@H](CO)NC(=O)[C@@H]1CNCC[C@H]1N,inactive,> 46,–,inactive,–,–,–,–,inactive
